Assay results: PubChem BioAssay (Tox21)
Inconclusive results are not listed. Calls of active or inactive are those of the source. Unless noted, the call rests on the fitted dose curve.

Key:
[1] = Nuclear factor erythroid 2-related factor 2/antioxidant responsive element (Nrf2/ARE) small molecule agonists: qHTS cell viability counter screen in human keratinocytes (AID 1919968; active means well fitted curve in the direction sought with a large enough effect in the repeat runs; an effect the other way counts as inactive or inconclusive; further: nearly all actives have a fitted effect of over 55% in size)
How it was run: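 In human HaCaT keratinocytes stably expressing an ARE-driven luciferase, compound exposure lasted 23 h at 37 C under 5% CO2. Viable cells are quantified with a protease-based fluorogenic reagent (CellTiter-Fluor) read 1 h after addition.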

[2] = Nuclear factor erythroid 2-related factor 2/antioxidant responsive element (Nrf2/ARE) small molecule agonists: luciferase reporter gene qHTS assay in human keratinocytes (AID 1919969); further: nearly all actives have a fitted effect of over 35% in size
[3] = target: Gonadotropin-releasing hormone receptor (Homo sapiens) (UniProt P30968); test: Human gonadotropin-releasing hormone receptor (GnRHR) small molecule agonists, calcium flux assay in GnRHR-HEK293 cells (AID 1920063); further: nearly all actives have a fitted effect of over 35% in size
How it was run: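 Intracellular calcium rise is the read-out: engineered human GnRHR HEK293 cells, dye-loaded, are exposed to DMSO-dissolved compounds and fluorescence at Ex/Em 480/540 is tracked for 3 min.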

[4] = target: KiSS-1 receptor (Homo sapiens) (UniProt Q969F8); test: Human kisspeptin (KISS1R) small molecule agonists, calcium flux assay in KISS1R-HEK293 cells (AID 1920064; active means well fitted curve in the direction sought with a large enough effect in the repeat runs; an effect the other way counts as inactive or inconclusive)
How it was run: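 Concentration-response testing used 15 concentrations in triplicate on human KISS1R-expressing HEK293 cells. Calcium-dependent fluorescence (Ex/Em 480/540) was followed kinetically for 3 min after compound transfer.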

[5] = G protein-coupled receptor (GPCR) small molecule agonists, calcium flux assay: HEK293 wild type cell line counter screen (AID 1920065)
How it was run: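 Fluorescence intensity signals activation. After overnight (18 h) culture and a 1 h calcium dye load at 37 C, compounds are added by pin tool and the plate read at 480/540 nm for 3 min in 1 s steps.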

[6] = p53 small molecule agonists, cell-based qHTS assay with human liver microsomes (AID 1963577);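 further: p53 response element beta-lactamase reporter cells with liver microsomes plus NADPH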
How it was run: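 Reporter activation was measured by LiveBLAzer fluorescence intensity in p53RE-bla cells, which had been exposed to compounds for 16 h at 37 C alongside 0.5 mg/mL human liver microsomes and 0.5 mg/mL NADPH (final concentrations).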

[7] = p53 small molecule agonists, cell-based qHTS assay with rat liver microsomes (AID 1963578)
How it was run: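 Compound in DMSO added to p53RE-bla cells 5 h post-plating; rat microsomes/NADPH 0.5 mg/mL final; 16 h, 37 C; LiveBLAzer 2 h RT.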

[8] = p53 small molecule agonists, cell-based qHTS assay with human liver microsomes: qHTS cell viability counter screen (AID 1963579); further: nearly all actives have a fitted effect of over 45% in size
How it was run: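 HLM-supplemented (0.5 mg/mL final) and NADPH-supplemented (0.5 mg/mL final) p53RE-bla cultures, 4,000 cells per well, were dosed with compounds in DMSO for 16 h at 37 C; luminescent ATP detection (CellTiter-Glo, 30 min, room temperature) quantified surviving cells.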

[9] = p53 small molecule agonists, cell-based qHTS assay: qHTS cell viability counter screen (AID 1963581); further: nearly all actives have a fitted effect of over 45% in size
How it was run: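 Luminescence from CellTiter-Glo, reflecting ATP content, serves as the cytotoxicity measure; it is taken after the 2 h reporter substrate step in HCT-116 p53RE-bla cells dosed for 16 h at 37 C.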

[10] = p53 small molecule agonists, cell-based qHTS assay (AID 1963582; active means well fitted activation curve with a large enough effect in the signal ratio in the repeat runs, not every such curve was filed as active; the % refers to the signal ratio)
How it was run: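 After plating, p53RE-bla cells sat 5 h in the incubator; compounds or DMSO vehicle were pinned in; a 16 h incubation at 37 C followed; FRET substrate was added and, 2 h later at RT, fluorescence was measured.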

[11] = target: 5-hydroxytryptamine receptor 2A (Homo sapiens) (UniProt P28223); test: 5-hydroxytryptamine receptor 2A (HTR2A) small molecule antagonists, cell-based qHTS assay (AID 1963586); further: nearly all actives have a fitted effect of over 45% in size
How it was run: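 CHO cells stably expressing human HTR2A were plated for 18 h at 37 C, then loaded with calcium dye for 1 h. Compounds were preincubated 5 min at room temperature before DOI (4 nM solution) was added. Kinetic fluorescence was read for 3 min.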

[12] = target: 5-hydroxytryptamine receptor 2A (Homo sapiens) (UniProt P28223); test: 5-hydroxytryptamine receptor 2A (HTR2A) small molecule agonists, cell-based qHTS assay (AID 1963587); further: nearly all actives have a fitted effect of over 30% in size
How it was run: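 HTR2A-CHO cells, plated 18 h at 37 C/5% CO2, dye-loaded 1 h at 37 C; compounds in DMSO added by pin tool (agonist mode). Intracellular calcium flux read as kinetic fluorescence on FDSS over 2 min at 1 s intervals.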

[13] = target: Muscarinic acetylcholine receptor M1 (Homo sapiens) (UniProt P11229); test: Cholinergic receptor muscarinic 1 (CHRM1) small molecule antagonists, cell-based qHTS assay (AID 1963588); further: nearly all actives have a fitted effect of over 40% in size
How it was run: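 Compounds were tested at 15 concentrations in three independent runs. Dye-loaded CHRM1-CHO cells were exposed 5 min at room temperature before stimulation by acetylcholine added at 50nM. Intracellular calcium was read kinetically on FDSS for 3 min.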

[14] = target: Muscarinic acetylcholine receptor M1 (Homo sapiens) (UniProt P11229); test: Cholinergic receptor muscarinic 1 (CHRM1) small molecule agonists, cell-based qHTS assay (AID 1963589); further: nearly all actives have a fitted effect of over 35% in size
How it was run: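 Fluorescent calcium dye reports M1 activation in stably transfected CHO cells. Compounds, 15 concentrations, added after 1 h dye loading at 37 C; kinetic reading at 1 sec intervals.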

[15] = cAMP Responsive Elements (CRE) small molecule agonists, cell-based qHTS assay (AID 1963590)
How it was run: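 Compound exposure lasted 3 h at 37 C/5% CO2 in CRE-bla HEK 293T cells grown in assay medium with 10% dialyzed FBS and 25 mM HEPES. Reporter signal came from LiveBLAzer B/G FRET substrate, 2 h, room temperature.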

[16] = cAMP Responsive Elements (CRE) small molecule antagonists, cell-based qHTS assay (AID 1963591; active means well fitted inhibition curve with a large enough effect in the signal ratio in the repeat runs, not every such curve was filed as active; the % refers to the signal ratio)
How it was run: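 Stimulation used NKH477 at a final 0.25 uM for 3 h in compound-treated CRE-bla HEK293T cells, seeded 18 h beforehand. Reporter activity was measured with LiveBLAzer B/G FRET substrate after 2 h at room temperature.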

[17] = target: Beta-2 adrenergic receptor (Homo sapiens) (UniProt P07550); test: Adrenergic beta2 receptor (ADRB2) small molecule antagonists, cell-based qHTS assay (AID 1963592); further: series mostly up to about 92 µM; nearly all actives have a fitted effect of over 50% in size
How it was run: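 Assay format: CHO-ADRB2 cells, 18-20hr seeding at 37C/5% CO2, then compound plus 1nM isoproterenol agonist mix for 0.5hr RT. Homogeneous time-resolved fluorescence cAMP detection after 1hr, expressed as 665/615 nm ratio.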

[18] = target: D(2) dopamine receptor (Homo sapiens) (UniProt P14416); test: Dopamine D2 receptor (DRD2) small molecule agonists, cell-based qHTS assay (AID 1963594); further: nearly all actives have a fitted effect of over 35% in size
How it was run: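 HEK293 cells stably expressing DRD2 were cultured 24 h at 37 C, then given Ro20-1724 (0.1 mM final) and compounds for 10 min at room temperature. NKH477 (200nM) was then added for 30 min. cAMP was read by HTRF.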

[19] = target: D(2) dopamine receptor (Homo sapiens) (UniProt P14416); test: Dopamine D2 receptor (DRD2) small molecule antagonists, cell-based qHTS assay (AID 1963595; active means well fitted inhibition curve with a large enough effect in the signal ratio in the repeat runs, with a control signal flat; the % refers to the signal ratio)
How it was run: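 Human DRD2 antagonist qHTS measuring cAMP by HTRF. The cells are exposed to compound for 10 min, then to NKH477 (200 nM) and quinpirole (12 nM) for 30 min at RT, with Ro20-1724 (0.1 mM) present throughout.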

Measured: Potency

Gonadotropin-releasing hormone receptor (Homo sapiens), sequence (P30968 whole entry, looked up): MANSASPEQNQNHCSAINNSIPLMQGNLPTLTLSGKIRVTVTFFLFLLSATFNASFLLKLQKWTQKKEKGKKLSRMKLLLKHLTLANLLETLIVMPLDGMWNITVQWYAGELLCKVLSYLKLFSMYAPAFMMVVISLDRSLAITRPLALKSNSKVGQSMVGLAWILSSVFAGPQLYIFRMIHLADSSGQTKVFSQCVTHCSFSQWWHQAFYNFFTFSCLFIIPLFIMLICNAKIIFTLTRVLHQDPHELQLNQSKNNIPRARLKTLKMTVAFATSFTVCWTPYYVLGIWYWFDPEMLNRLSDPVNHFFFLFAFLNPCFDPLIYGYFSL
5-hydroxytryptamine receptor 2A (Homo sapiens), sequence (P28223 whole entry, looked up): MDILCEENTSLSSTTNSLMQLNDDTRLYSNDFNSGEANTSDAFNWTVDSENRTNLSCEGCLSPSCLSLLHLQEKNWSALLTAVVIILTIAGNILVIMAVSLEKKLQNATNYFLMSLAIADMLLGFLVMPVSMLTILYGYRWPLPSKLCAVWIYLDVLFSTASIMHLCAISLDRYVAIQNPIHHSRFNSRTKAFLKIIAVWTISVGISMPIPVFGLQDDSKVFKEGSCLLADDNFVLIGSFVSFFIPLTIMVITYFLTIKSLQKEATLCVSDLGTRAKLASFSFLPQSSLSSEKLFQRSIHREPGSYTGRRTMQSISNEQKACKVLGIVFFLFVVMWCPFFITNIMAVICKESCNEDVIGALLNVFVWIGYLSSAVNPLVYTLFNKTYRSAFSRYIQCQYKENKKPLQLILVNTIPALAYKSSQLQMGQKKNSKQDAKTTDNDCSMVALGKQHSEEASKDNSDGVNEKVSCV
Muscarinic acetylcholine receptor M1 (Homo sapiens), sequence (P11229 whole entry, looked up): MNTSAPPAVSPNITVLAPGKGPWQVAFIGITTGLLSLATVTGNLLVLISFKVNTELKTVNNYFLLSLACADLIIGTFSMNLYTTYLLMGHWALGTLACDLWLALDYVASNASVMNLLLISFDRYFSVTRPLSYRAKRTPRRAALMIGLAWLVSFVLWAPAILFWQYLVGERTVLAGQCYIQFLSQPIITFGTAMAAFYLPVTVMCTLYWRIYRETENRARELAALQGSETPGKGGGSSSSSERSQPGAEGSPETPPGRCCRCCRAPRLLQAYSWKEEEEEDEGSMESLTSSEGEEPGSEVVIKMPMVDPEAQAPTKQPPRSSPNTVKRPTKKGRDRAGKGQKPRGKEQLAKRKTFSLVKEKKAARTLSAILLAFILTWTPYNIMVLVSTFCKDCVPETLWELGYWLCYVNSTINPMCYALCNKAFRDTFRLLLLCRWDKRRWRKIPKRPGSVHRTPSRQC
KiSS-1 receptor (Homo sapiens), sequence (Q969F8 whole entry, looked up): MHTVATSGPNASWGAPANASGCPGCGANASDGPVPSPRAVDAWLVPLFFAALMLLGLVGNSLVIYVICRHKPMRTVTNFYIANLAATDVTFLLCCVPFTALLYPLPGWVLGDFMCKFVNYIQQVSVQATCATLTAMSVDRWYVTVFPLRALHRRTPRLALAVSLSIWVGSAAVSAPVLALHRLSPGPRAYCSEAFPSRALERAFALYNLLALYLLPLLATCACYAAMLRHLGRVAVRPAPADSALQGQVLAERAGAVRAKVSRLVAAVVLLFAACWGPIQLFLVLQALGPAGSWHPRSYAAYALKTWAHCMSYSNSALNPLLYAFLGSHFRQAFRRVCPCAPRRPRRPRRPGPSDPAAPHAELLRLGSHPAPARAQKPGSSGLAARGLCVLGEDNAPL
Beta-2 adrenergic receptor (Homo sapiens), sequence (P07550 whole entry, looked up): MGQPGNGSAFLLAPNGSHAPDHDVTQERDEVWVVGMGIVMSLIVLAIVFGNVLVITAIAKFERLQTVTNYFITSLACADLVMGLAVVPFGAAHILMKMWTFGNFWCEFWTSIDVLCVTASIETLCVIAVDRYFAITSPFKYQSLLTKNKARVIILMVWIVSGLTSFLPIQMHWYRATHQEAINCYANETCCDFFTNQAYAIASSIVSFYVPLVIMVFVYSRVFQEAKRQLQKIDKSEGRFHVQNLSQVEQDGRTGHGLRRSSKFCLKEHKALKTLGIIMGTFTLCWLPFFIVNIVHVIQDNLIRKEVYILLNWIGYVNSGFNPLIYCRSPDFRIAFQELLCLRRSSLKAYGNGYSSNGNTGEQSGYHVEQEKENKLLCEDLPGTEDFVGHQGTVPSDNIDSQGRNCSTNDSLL
D(2) dopamine receptor (Homo sapiens), sequence (P14416 whole entry, looked up): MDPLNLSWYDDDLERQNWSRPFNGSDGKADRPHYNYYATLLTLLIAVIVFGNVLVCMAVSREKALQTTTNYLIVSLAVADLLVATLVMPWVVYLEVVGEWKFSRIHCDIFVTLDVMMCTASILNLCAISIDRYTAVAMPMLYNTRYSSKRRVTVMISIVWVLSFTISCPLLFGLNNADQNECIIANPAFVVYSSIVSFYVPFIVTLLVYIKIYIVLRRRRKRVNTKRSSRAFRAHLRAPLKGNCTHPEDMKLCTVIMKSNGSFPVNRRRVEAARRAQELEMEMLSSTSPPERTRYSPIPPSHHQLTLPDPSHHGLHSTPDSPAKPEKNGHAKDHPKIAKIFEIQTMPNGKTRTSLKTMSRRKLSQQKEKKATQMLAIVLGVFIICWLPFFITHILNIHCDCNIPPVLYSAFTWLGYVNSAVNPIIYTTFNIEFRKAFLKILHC

COC(OC)C(C)c1ccccc1 (configuration not stated)
inactive: all assays above

OCCOc1ccc(OCCO)cc1
inactive: all assays above

CC(C)c1cccc(O)c1
inactive: all assays above
